# PubChem BioAssay (NCI)
# This is part of a sample that, as a whole, favours compounds with a hit. Of some 83,000 tested, about 20% had one in any assay.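 Each cell line was grown in a 96-well plate and treated with one concentration of compound for 48 hours. Values below 10 were considered active.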 Values without a mark were called inactive. Activity calls are given as the source filed them.
# Tests used:
# Assay in all cases: NCI-60 one-dose screen, 48 h (100 = growth as untreated, 0 = no growth, -100 = all killed)
# Conditions in all cases: 10 µM unless noted
# [1] = tested on: SR leukemia
# [2] = tested on: RPMI-8226 leukemia
# [3] = tested on: OVCAR-8 ovarian
# [4] = tested on: OVCAR-5 ovarian
# [5] = tested on: OVCAR-4 ovarian
# [6] = tested on: SK-OV-3 ovarian
# [7] = tested on: IGROV1 ovarian
# [8] = tested on: OVCAR-3 ovarian
# [9] = tested on: HS 578T breast
# [10] = tested on: NCI/ADR-RES ovarian
SMILES,growth [1],growth [2],growth [3],growth [4],growth [5],growth [6],growth [7],growth [8],growth [9],growth [10]
CCN1CCN(C(=O)[C@]23CC[C@@H](C)[C@H](C)[C@@H]2C2=CC[C@@H]4[C@@]5(C)CCC(=O)C(C)(C)[C@@H]5CC[C@@]4(C)[C@]2(C)CC3)CC1,-13.4% (active),-34.4% (active),16.5%,-3.73% (active),18%,16.2%,14.7%,16.6%,-1.77% (active),9.16% (active)
COc1cc(OC)cc(-c2ccc(-c3ccc(C(=N)N)cn3)s2)c1,6.61% (active),-1.98% (active),17.8%,89.8%,28.4%,82.2%,78.4%,5.54% (active),84.9%,95.4%
COc1cc(N=Nc2ccc(O)c3ncccc23)c2ncccc2c1,7.54% (active),31.7%,17.1%,59.8%,17.4%,43.3%,27.4%,30.3%,33.9%,-1.77% (active)
COc1ccc(-c2cc(-c3cccc(Cl)c3)c(C#N)c(=O)[nH]2)c(OC)c1,111%,68.3%,94.4%,99.1%,91.8%,114%,92.1%,90.5%,74.4%,90.9%
CCOC(=O)c1cnn(-c2ccc(S(N)(=O)=O)cc2)c1N,95.5%,94.1%,102%,89.2%,103%,104%,97.9%,134%,110%,96.1%
CN1CCN(c2ccc(/C=C/C(=O)c3ccc(O)cc3)cc2)CC1,101%,102%,95.9%,98.1%,89.5%,105%,105%,106%,95.7%,99.9%
c1ccc(-c2cc(-c3cc(-c4ccccc4)on3)no2)cc1,61.6%,88.1%,74.6%,77.1%,96.7%,109%,63.6%,127%,116%,69.7%
CCN1C(=S)N(CC)C2C1NC(=S)N2/N=C/C=C/c1ccccc1 (stereo not given),20%,41.4%,41.6%,54.5%,61%,35.5%,37.9%,3.77% (active),12.1%,15.4%
COc1ccc2c(c1)c(-c1nc(-c3c[nH]c4c(Cl)nccc34)cs1)cn2C,32.1%,78%,95.1%,57.4%,34%,78.6%,56.5%,47.9%,87.6%,95.5%
S=c1nc(CS)[nH]c2ccccc12,101%,102%,90.9%,102%,94.3%,100%,85.7%,106%,94.1%,101%
CCCCC(NC(=O)CN1C(=O)/C(=C/C(C)=C/c2ccccc2)SC1=S)C(=O)O (stereo not given),115%,115%,102%,101%,101%,105%,102%,112%,102%,98%
O=[N+]([O-])c1cc(C(F)(F)F)ccc1Sc1ccc(C(F)(F)F)cc1[N+](=O)[O-],7.21% (active),34.2%,85.7%,132%,44.6%,56%,77.7%,92.3%,66.3%,82.5%
Nc1nc(Nc2ccc(F)cc2)nn1C(=O)c1cc(Cl)ccc1Cl,37.5%,97.1%,68.4%,59.5%,92.8%,118%,62.6%,72.7%,56.1%,69.1%
O=c1cc(N/N=C/c2ccc(F)cc2)c2cc(Cl)ccc2[nH]1,4.1% (active),-43.8% (active),93.6%,88.4%,92.9%,84.9%,107%,100%,121%,105%
O=C1OCC2=C1C(c1cccc(C(F)(F)F)c1)c1cc3c(cc1N2CCO)OCCO3 (stereo not given),13.3%,22.2%,11.4%,45.9%,66.3%,16.1%,38%,-4.23% (active),27.8%,22.2%
Cc1ccc(C(=O)c2ccc(CC(=O)N=Nc3c(O)[nH]c4ccc(OC(F)(F)F)cc34)n2C)cc1,102%,102%,94%,100%,118%,96.9%,85.2%,117%,94.5%,92.4%
COc1cc(F)c(/C=C/c2cc(/C=C/c3cc(OC)c(OC)cc3F)n(-c3cc(F)cc(F)c3)n2)cc1OC,8.98% (active),18%,36.6%,51.4%,49.9%,108%,88.6%,24.2%,38%,12%
CCOC(=O)c1cnn(CC(O)CC)c1NC(=O)NCc1ccccc1C(F)(F)F (stereo not given),114%,81%,102%,103%,106%,91.4%,94.9%,107%,109%,95.4%
CC/C(=C(/c1ccc(O)cc1)c1ccc(OCCN2CCCCCC2)cc1)c1ccc(Cl)cc1,-24% (active),-41.6% (active),83.6%,75%,87.4%,96.4%,77.3%,61%,85.3%,84.5%
CC[C@]1(O)CC2CN(CCc3c([nH]c4ccccc34)C(C(=O)OC)(c3cc4c(cc3OC)N(C=O)[C@H]3[C@@](O)(C(=O)OC)[C@H](OC(C)=O)[C@]5(CC)[C@@H]6C[C@@H]6CN6CC[C@]43[C@@H]65)C2)C1 (stereo not given in full),12.7%,23.4%,10.3%,29.6%,45.5%,-17.7% (active),8.34% (active),-53.6% (active),-2.32% (active),-6.57% (active)
OB(O)c1ccsc1-c1nc2ccc3[nH]ncc3c2c2c1CCCC2,14.1%,60.3%,66.2%,92.1%,72.3%,15.3%,32.6%,85.2%,32.9%,75.6%
COc1ccc(Nc2ncnc3ccc(-c4cncc(NS(C)(=O)=O)c4)cc23)cc1Cl,11.2%,24.9%,46.2%,45.1%,57.5%,21.6%,3.39% (active),15.2%,-3.14% (active),86%
Clc1ccc(CNc2ccc3nc(CCC4CCCCC4)[nH]c3c2)cc1,26.2%,-6.18% (active),65.3%,53%,32.3%,78.9%,45.9%,69.6%,78.8%,54.7%
CC(Sc1ccccc1)C(=O)O (stereo not given),153%,117%,99.5%,106%,102%,97.3%,81.4%,106%,115%,111%
Fc1ccc(NC(c2ccc(F)cc2)C2CCN(CCCCc3ccccc3)CC2)cc1 (stereo not given),-40.5% (active),-17.6% (active),-21.9% (active),59.1%,50.6%,64.6%,55.9%,34%,71.7%,49.5%
COc1cccc(C2C(C#N)=C(N)Oc3cc(OCCCCCC[P+](c4ccccc4)(c4ccccc4)c4ccccc4)ccc32)c1 (stereo not given),-48.8% (active),-36.4% (active),1.01% (active),-2.3% (active),2.58% (active),-33.5% (active),-55.8% (active),-81.3% (active),-16.5% (active),85.2%
